Screening data as filed in PubChem BioAssay.
This is a sample that favours compounds with a hit; in the whole collection about 2.4% have one here.
AmpC inh no det – blocks E. coli AmpC beta-lactamase in absence of detergent. actives 1.8% (n = 71,000). AmpC nitrocefin hydrolysis, absorbance 480 nm, no detergent. P00811. Potency, µM (titrated, usually from 28.7 µM), for inactives: at the highest dose activity change, negative = inhibition. AID 585; also: % of control where 0% means no effect
Target sequence (P00811 whole entry, looked up): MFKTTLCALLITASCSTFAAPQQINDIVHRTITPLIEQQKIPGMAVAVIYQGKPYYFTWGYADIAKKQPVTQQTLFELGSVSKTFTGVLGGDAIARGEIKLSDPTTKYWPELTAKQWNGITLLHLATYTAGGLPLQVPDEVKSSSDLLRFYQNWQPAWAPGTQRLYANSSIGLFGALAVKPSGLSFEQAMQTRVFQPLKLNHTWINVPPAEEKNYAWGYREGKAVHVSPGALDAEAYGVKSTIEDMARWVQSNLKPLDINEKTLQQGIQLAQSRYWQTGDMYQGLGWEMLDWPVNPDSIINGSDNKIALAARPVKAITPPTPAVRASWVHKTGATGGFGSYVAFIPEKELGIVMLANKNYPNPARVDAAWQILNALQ
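AmpC, 20 mM phosphate pH 7.0; 15 min cpd preinc, RT; start with nitrocefin (800 uM stock); A480 kinetic read, 20 s intervals, 4 min. No-enzyme wells = negative control.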
AmpC det inh – blocks E. coli AmpC beta-lactamase in presence of detergent; Potency, µM (top dose mostly 28.7 µM), inactives show at the highest dose activity change, negative = inhibition; purified AmpC, nitrocefin hydrolysis with detergent; AID 584; P00811; actives 0.09% (n = 71,000); active = well fitted curve in the direction sought with a large enough effect; inconclusive = small, poorly fitted or top-dose-only effect; also: % is scaled to controls: 0 for no effect and ±100 for the full control effect
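E. coli AmpC (5.3 nM) in 20 mM phosphate pH 7.0 with 0.01% Triton X-100, preincubated 15 min RT with compound; nitrocefin (2 uL of 800 uM stock) hydrolysis followed by 480 nm absorbance every 20 s over 4 min.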
SmPrx2 inh – blocks S. mansoni peroxiredoxin 2 enzymatic activity; S. mansoni Prx2 activity coupled to TGR/GSH (TGR is thioredoxin glutathione reductase), NADPH fluorescence loss, qHTS; Potency, µM; actives 0.07% (n = 65,000); AID 448
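Enzyme mix: 100 uM NADPH, 25 nM TGR, 700 uM GSH, 50 nM Prx2 in 100 mM phosphate pH 7.4, 10 mM EDTA, 0.01% Tween-20. 15 min RT with compound; NADPH/GSH added, H2O2 starts reaction; NADPH fluorescence read 8 min.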
Anthrax LT inh – blocks cellular internalization of anthrax lethal toxin | Cells, anthrax lethal toxin internalization, FRET ratio (460/530) | Potency, µM (series often up to 40 µM), without a hit: top-dose activity change, negative = inhibition, actives largely listed as inhibitors | actives 0.67% (n = 70,000); also: % is scaled to controls: 0 for no effect and ±100 for the full control effect; nearly all actives have a fitted effect of over 50% in size
* = called active by the depositor; ? = inconclusive; nt = no result given; [ ] = dose if it differs, or a comment. Unless noted, calls follow the shape of the full dose curve. Potency is read from the fitted curve at half-maximal effect.

SMILES	AmpC inh no det	AmpC det inh	SmPrx2 inh	Anthrax LT inh
CCOc1ccc(OCC)c(NC(=O)C2COc3ccccc3O2)c1 (configuration not stated)	4%	0%	>57	3%
Cn1c(Cn2c(=O)sc3ccccc32)nnc1SCC(=O)Nc1cccc(Cl)c1	8%	23%	>57	7%
CN(C)[C@@H]1C(=O)C(C(N)=O)=C(O)[C@]2(O)C(=O)C3=C(O)c4c(O)cccc4[C@](C)(O)[C@H]3C[C@@H]12	-10%[5.75 µM]	-10%[5.75 µM]	>57	-12%[8 µM]
CCOc1ccc(C(=O)c2ccc(OCC)c(N)c2)cc1N	11%	5%	nt	10µM*
Cc1ccc2nc(NC(=O)CN(C)S(=O)(=O)c3ccc(Br)s3)sc2c1	-22%	3%	>57	5µM*
COC(=O)[C@H](Cc1ccccc1)NC(=O)[C@@H](C)CO	nt	nt	nt	6%[1.6 µM]
CN1CCN(c2ncnc3ccc(-c4ccccc4C#N)cc23)CC1	45%	5%	>57	?
CC1CCN(C(=O)CSc2nnc(Cc3cc(=O)[nH]c(=O)[nH]3)n2-c2ccc(Cl)cc2)CC1	4µM*[single pt active]	8%	>57	-2%
Cc1cc(C(=O)CSc2nnc(-c3ccco3)o2)c(C)n1Cc1ccco1	28%	-3%	>57	-6%
CC(C)C(NS(=O)(=O)c1ccc2c(c1)oc(=O)n2C)C(=O)N1CCN(C2CCCCC2)CC1 (configuration not stated)	17%	5%	>57	6%
CCCN(CCC)CCCNC(=O)c1cc2c(=O)n(C)c3ccccc3c2n1C	18%	17%	>57	3.2µM*
Cc1ccc(N2C(=O)c3ccccc3C2O)nc1 (configuration not stated)	4µM*[single pt active]	12%	>57	14%
O=C(Cn1ncc2c(=O)oc3ccccc3c21)N1CCc2ccccc2C1	4µM*[single pt active]	12%	>57	-11%
